Source: the supplement of paper PMC6555819

How the values were obtained:
Assay in all cases: PBM binding z-score (relative to random genomic background probes); higher = stronger binding; sequences stand for … in GC…GCGATTGACAGCGTAGAATGAAGG
[1] = system: FXR:RXRa (NR concentration 270 nM, RXRa partner concentration 90 nM)
Procedure, shortened: (§1)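 The probes on custom Agilent 4×180K protein-binding microarrays were double-stranded, with 34-nt variable regions bearing direct-repeat seeds, single-nucleotide variants, half-site ablations and random human genomic background sequences. Incubation lasted 1 h with ligand-free nuclear receptor dimers in PBS pH 7.4, 2% milk, 0.02% Triton X-100, 1 mM DTT, 0.2 mg/mL BSA and 0.4 mg/ml salmon testes DNA. Antibodies against each partner (one per run) detected bound dimers, and fluorescence scans were regression-normalized. Binding z-scores take the random background probes as reference.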

[2] = system: LXRa:RXRa (NR concentration 270 nM, RXRa partner concentration 90 nM)
Procedure, shortened: as §1

[3] = system: LXRa homodimer (NR concentration 270 nM)
Procedure, shortened: as §1

[4] = system: LXRb:RXRa (NR concentration 270 nM, RXRa partner concentration 90 nM)
Procedure, shortened: as §1

[5] = system: LXRb homodimer (NR concentration 270 nM)
Procedure, shortened: as §1

[6] = system: PPARa:RXRa (NR concentration 270 nM, RXRa partner concentration 90 nM)
Procedure, shortened: as §1

[7] = system: PPARg:RXRa (NR concentration 180 nM, RXRa partner concentration 90 nM)
Procedure, shortened: as §1

[8] = system: PPARg:RXRa 270nM:90nM, anti-RXR (NR concentration 270 nM, RXRa partner concentration 90 nM)
Procedure, shortened: as §1

[9] = system: PPARg:RXRa 30nM:10nM, anti-RXR (NR concentration 30 nM, RXRa partner concentration 10 nM)
Procedure, shortened: as §1

[10] = system: PPARg:RXRa 90nM:30nM, anti-RXR (NR concentration 90 nM, RXRa partner concentration 30 nM)
Procedure, shortened: as §1

[11] = system: PPARg:RXRa DBDmut IVT, anti-RXR (DBD mutation: RXRa K156A/R161A, NR concentration 270 nM, RXRa partner concentration 90 nM)
Procedure, shortened: as §1

[12] = system: PPARg:RXRa IVT, anti-PPARg (NR concentration 270 nM, RXRa partner concentration 90 nM)
Procedure, shortened: as §1

[13] = system: PPARg DBDmut:RXRa IVT, anti-PPARg (DBD mutation: PPARg1 K132A/R137A, NR concentration 270 nM, RXRa partner concentration 90 nM)
Procedure, shortened: as §1

[14] = system: PPARg DBDmut IVT, anti-PPARg (DBD mutation: PPARg1 K132A/R137A, NR concentration 270 nM)
Procedure, shortened: as §1

[15] = system: PPARg homodimer (NR concentration 180 nM)
Procedure, shortened: as §1

[16] = system: PXR:RXRa (NR concentration 270 nM, RXRa partner concentration 90 nM)
Procedure, shortened: as §1

[17] = system: PXR homodimer (NR concentration 270 nM)
Procedure, shortened: as §1

[18] = system: RARa:RXR (NR concentration 270 nM, RXRa partner concentration 90 nM)
Procedure, shortened: as §1

[19] = system: RARa homodimer (NR concentration 270 nM)
Procedure, shortened: as §1

[20] = system: RARb:RXRa (NR concentration 270 nM, RXRa partner concentration 90 nM)
Procedure, shortened: as §1

| Sequence | PBM binding z-score [1] | PBM binding z-score [2] | PBM binding z-score [3] | PBM binding z-score [4] | PBM binding z-score [5] | PBM binding z-score [6] | PBM binding z-score [7] | PBM binding z-score [8] | PBM binding z-score [9] | PBM binding z-score [10] | PBM binding z-score [11] | PBM binding z-score [12] | PBM binding z-score [13] | PBM binding z-score [14] | PBM binding z-score [15] | PBM binding z-score [16] | PBM binding z-score [17] | PBM binding z-score [18] | PBM binding z-score [19] | PBM binding z-score [20] |
| --- | --- | --- | --- | --- | --- | --- | --- | --- | --- | --- | --- | --- | --- | --- | --- | --- | --- | --- | --- | --- |
| ACAGCCAGGTGAGTGAAGGTAACTCAGCTGGACG | 0.0409 | -0.362 | -0.936 | -0.925 | -1.03 | -0.248 | 0.164 | -0.463 | -0.822 | -0.5 | 0.411 | 0.424 | -0.718 | -0.566 | -0.774 | -0.607 | -0.722 | -0.11 | -0.431 | 0.179 |
| ACTATTAGTTGTGACGAGGGCAACCGATAGGTTG | -0.101 | -0.0626 | -0.0175 | -0.0591 | -0.181 | 0.388 | 0.623 | 0.256 | -0.152 | 0.259 | 0.298 | 0.518 | 0.938 | 1.19 | 0.35 | 0.597 | -0.0621 | 0.536 | 0.293 | 1.06 |
| GCATATAGGTAATACAAGGTGAAATTCCGATTGT | 1.74 | 2.2 | 0.342 | 0.712 | -0.117 | 1.67 | 1.51 | 0.952 | 0.515 | 0.795 | 3.71 | 2.81 | 0.826 | 1.54 | 0.323 | 0.55 | 0.0431 | 1.17 | 0.97 | 0.349 |
| AGAATGAGGTTATACGGAGATCAGGGAAGAAAGT | 2.36 | 1.94 | 0.0841 | 1.7 | 0.0612 | 3.29 | 1.7 | 2.04 | 0.685 | 1.45 | 2.35 | 2.05 | 1.14 | 0.774 | 0.836 | 1.25 | 0.96 | 1.74 | 0.352 | 1.5 |
| CCTGCTAGGTCAATAGTCAGCTAAAGCAGCTCGC | 2.43 | 1.66 | -0.401 | 0.931 | 0.148 | 2.28 | 2.33 | 2.95 | 0.219 | 1.9 | 3.97 | 3.08 | -0.361 | -0.649 | 0.586 | 0.324 | -0.908 | 0.911 | -1.08 | 3.45 |
| GCTTGTAGATCAAGGTTAAGCAAGACTAAGCTAA | 0.263 | 0.428 | -0.624 | 0.0406 | -0.925 | 1.77 | 1.05 | 1.94 | 0.405 | 1.6 | 1.5 | 1.36 | -0.46 | -0.377 | 0.0849 | 0.191 | -0.43 | 1.07 | -0.348 | 0.844 |
| CCTGCTAGGTCATTGGTCAGCTAAAGCAGCTCGC | 4.06 | 3.07 | 0.559 | 2.13 | 0.108 | 3.56 | 3.71 | 4.63 | 1.79 | 4.05 | 3.86 | 3.73 | 0.135 | -0.404 | 1.24 | 1.47 | 0.029 | 2.07 | -0.492 | 3.97 |
| CTCGAAAGGTCGGTTAAGGTGAGTATACGGATAA | 3.06 | 2.1 | 0.202 | 1.84 | 0.111 | 3.04 | 0.591 | 1.48 | 0.313 | 0.943 | 0.549 | 1.14 | 0.246 | 0.287 | 1.69 | 2.61 | 0.341 | 1.97 | 0.996 | 3.22 |
| CCTAGCAGGCCAGTGTCACTCAAGCATTTCGCTT | -0.361 | -0.253 | -0.614 | -0.187 | -0.597 | -0.0659 | -0.338 | -0.0615 | -0.773 | -0.752 | 1.35 | 0.117 | -1.21 | -1.52 | -0.723 | -0.407 | -0.826 | -0.184 | -0.658 | 0.286 |
| CCTCGGTGGACAACAGGAGGTCAGAGCTGCCAGA | 0.578 | 1.81 | 1.76 | 1.05 | -0.647 | 1.67 | 0.123 | 0.139 | -0.911 | -0.207 | -0.628 | 0.0551 | -1.3 | -1.14 | 0.735 | 1.53 | 0.332 | 1.77 | 0.503 | 1.93 |
| CGTCAAAGTTCAAGGTATCGTAACAGAAAGCAGC | 5.48 | 5.39 | 2.28 | 3.16 | 1.03 | 4.38 | 3.83 | 4.59 | 1.75 | 3.38 | 0.378 | 1.35 | -0.37 | 0.459 | 2.03 | 3.81 | 1.91 | 3.09 | 1.17 | 4.93 |
| CCATACGGGTCACGAGGTTATAGCACGACGAGCG | 6.99 | 4.32 | 0.528 | 3.79 | -0.0225 | 5.93 | 7.19 | 6.47 | 3.55 | 5.37 | 3.91 | 5.41 | 1.88 | 0.373 | 2.89 | 4.5 | 0.355 | 5.93 | 1.79 | 4.62 |
| CCTCGGAGGACAACAGGAGGCCAGAGCTGCCAGA | -0.418 | -0.512 | -0.358 | -1.07 | -0.956 | -0.509 | 0.0998 | -0.942 | -0.765 | -0.807 | -0.393 | -0.707 | -0.633 | -1.31 | -0.602 | -0.549 | -0.283 | -0.45 | -0.398 | 1.07 |
| TCTTGTAGAGCAACAGGAGGTTAAGAAAGATCGA | 0.207 | 0.661 | -0.177 | 0.486 | -0.586 | 1.12 | -0.0991 | 0.587 | 1.4 | 0.921 | 1.98 | 1.27 | 0.588 | 0.0668 | -0.265 | 0.413 | -0.46 | 0.506 | -0.541 | 0.184 |
